Measurements as given in PubChem BioAssay (NCATS).
Inconclusive results are not listed. The source made the active and inactive calls. Calls follow the shape of the dose curve; as a rule, active = well fitted curve in the direction sought with a large enough effect; inconclusive = small, poorly fitted or top-dose-only effect, or another doubt; inactive = no such curve, though single readings can be large; an effect the other way counts as inactive or inconclusive.

Columns and labels:
[1] = molecular target: Protein phosphatase 1D (Homo sapiens) (UniProt O15297); assay: RapidFire Mass Spectrometry qHTS Assay for Modulators of WT P53-Induced Phosphatase 1 (WIP1) (AID 1347424); details: WIP1 dephosphorylation of phosphopeptide, RapidFire MS; series mostly up to 63 µM;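 also: amount of dephosphorylated VEPPL-S-QETFS peptide product formed by WIP1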
Sequence of Protein phosphatase 1D (Homo sapiens) (O15297 whole entry, looked up): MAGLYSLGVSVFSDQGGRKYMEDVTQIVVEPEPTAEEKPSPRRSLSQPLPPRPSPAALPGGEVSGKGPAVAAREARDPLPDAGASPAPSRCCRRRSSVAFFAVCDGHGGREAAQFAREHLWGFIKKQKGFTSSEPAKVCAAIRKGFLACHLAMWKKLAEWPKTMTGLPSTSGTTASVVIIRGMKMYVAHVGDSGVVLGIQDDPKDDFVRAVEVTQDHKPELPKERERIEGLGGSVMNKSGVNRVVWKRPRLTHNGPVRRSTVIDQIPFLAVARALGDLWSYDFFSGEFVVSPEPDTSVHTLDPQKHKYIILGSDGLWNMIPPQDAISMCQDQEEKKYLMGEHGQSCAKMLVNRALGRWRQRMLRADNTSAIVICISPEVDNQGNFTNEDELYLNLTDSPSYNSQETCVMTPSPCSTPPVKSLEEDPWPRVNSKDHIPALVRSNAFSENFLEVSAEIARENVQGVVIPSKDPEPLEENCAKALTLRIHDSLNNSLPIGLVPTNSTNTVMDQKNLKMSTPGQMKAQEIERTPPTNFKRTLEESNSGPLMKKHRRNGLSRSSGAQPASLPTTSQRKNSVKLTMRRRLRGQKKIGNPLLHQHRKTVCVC
Method in brief: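 10 nM WIP1 + cpd, 1 h RT; + 2 uM VEPPL-pS-QETFS, 5 min RT; stop 0.5% formic acid; labelled product standard 1 uM; RapidFire MS. Buffer 50 mM Tris pH 7.5, 30 mM MgCl2, 1 mM TCEP.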

[2] = molecular target: Protein phosphatase 1D (Homo sapiens) (UniProt O15297); assay: Rhodamine-PBP qHTS Assay for Modulators of WT P53-Induced Phosphatase 1 (WIP1) (AID 1347425); details: recombinant WIP1, Rhodamine-PBP phosphate fluorescence, real-time; series mostly up to 57.5 µM
Method in brief: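 The read-out is the change in Rhodamine-PBP fluorescence (f1 - f0, ex 525/em 598 nm) as Pi is released, read each minute for 11 min. Final reaction: 5 nM WIP1, 10 uM phosphopeptide VEPPL-pS-QETFS, 10 uM Rh-PBP, 50 mM Tris-HCl pH 7.5, 30 mM MgCl2. Compound was preincubated with enzyme for 1 hour at room temperature.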

[3] = Primary qHTS for inhibitors of La Crosse Virus (LACV) - induced cell death in SH-SY5Y cells (AID 1508616); details: SH-SY5Y LACV cytopathicity rescue, ATP luminescence, 6 d; series mostly up to 4.29 µM;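 also: top concentration of the series differs between compounds; higher means more rescue of cells from virus-induced death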
Method in brief: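 SH-SY5Y cells (6000/well) plated 24 h, then given compounds by pin transfer and LACV at 0.01 MOI for 6 days at 37C. Viability measured by ATPLite luminescence, normalized to infected DMSO and uninfected DMSO.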

[4] = molecular target: Calcium and integrin-binding protein 1 (Homo sapiens) (UniProt Q99828); assay: Primary qHTS for Identification of Calcium Integrin Binding Protein 1 (CIB1) Competitor (AID 1508620); details: CIB1-GST / FITC-alphaIIb peptide fluorescence polarization; series mostly up to 114 µM;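 also: GST tagged CIB1 binding a fluorescein labelled alphaIIb integrin peptide tracer; top concentration of the series differs between compounds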
Sequence of Calcium and integrin-binding protein 1 (Homo sapiens) (Q99828 whole entry, looked up): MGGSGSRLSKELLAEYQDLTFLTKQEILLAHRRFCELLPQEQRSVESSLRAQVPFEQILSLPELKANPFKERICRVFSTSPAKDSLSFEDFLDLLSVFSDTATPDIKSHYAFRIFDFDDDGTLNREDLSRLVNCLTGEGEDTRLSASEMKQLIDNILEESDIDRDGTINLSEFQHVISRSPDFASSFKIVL
Method in brief: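 CIB1-GST (1 uM final) and compound incubated 15 min at room temperature before adding FITC-alphaIIb peptide tracer (100 nM final). Competition for binding read by fluorescence polarization (ex 480, em 540) after another 15 min at room temperature.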

Measured: outcome

C[C@@H]1CCC[C@H](C)N1
inactive: [1] | [2] | [3] | [4]

COc1nccnc1NS(=O)(=O)c1ccc(N)cc1
inactive: [1] | [2] | [3] | [4]

CNCc1ccccc1
inactive: [2] | [3] | [4]

CC(=O)N(CC(O)CO)c1c(I)c(C(=O)NCC(O)CO)c(I)c(C(=O)NCC(O)CO)c1I (configuration not stated)
inactive: [1] | [2] | [3] | [4]

O=C(O)c1cc(=O)c2ccccc2o1
inactive: [1] | [2] | [3] | [4]

NS(=O)(=O)c1ccc(NC(=O)CCC(=O)O)cc1
inactive: [1] | [2] | [3] | [4]

CCOC(=O)OC(C)OC(=O)[C@@H]1N2C(=O)[C@@H](NC(=O)[C@H](N)c3ccccc3)[C@H]2SC1(C)C (some centres not stated)
inactive: [2] | [3] | [4]

Nc1ccc(C(=O)Oc2ccccc2)c(O)c1
inactive: [1] | [2] | [3] | [4]

O=c1[nH]cnc2nc[nH]c12
inactive: [1] | [3] | [4]

O=C(c1ccccc1)C(O)c1ccccc1 (configuration not stated)
inactive: [1] | [2] | [3]

COCC(=O)Nc1c(I)c(C(=O)NCC(O)CO)c(I)c(C(=O)N(C)CC(O)CO)c1I (configuration not stated)
inactive: [1] | [2] | [3] | [4]

Nc1ccc(S(=O)(=O)c2ccc(N)cc2)cc1
inactive: [1] | [3]

CCOc1cc(NC(C)=O)ccc1C(=O)OC
inactive: [2] | [3] | [4]

O=C(O)Cn1c(C(=O)Nc2nc(-c3ccccc3Cl)cs2)cc2ccccc21
inactive: [3] | [4]

COc1ccc(-c2cc(=O)c3c(O)cc(O[C@@H]4O[C@H](CO[C@@H]5O[C@@H](C)[C@H](O)[C@@H](O)[C@H]5O)[C@@H](O)[C@H](O)[C@H]4O)cc3o2)cc1O
inactive: [2] | [3]

Cc1c(C)c2c(c(C)c1OC(=O)c1cccnc1)CC[C@@](C)(CCC[C@H](C)CCC[C@H](C)CCCC(C)C)O2
inactive: [1] | [2] | [3] | [4]

O=C1c2ccccc2C(=O)C1c1ccc(Br)cc1
inactive: [3] | [4]

O=C(O)[C@@H]1[C@H]2C[C@H]3c4[nH]c5ccccc5c4CCN3C[C@@H]2CC[C@@H]1O
inactive: [2] | [3]

O=C(O)CNC(=O)c1ccccc1I
inactive: [1] | [2] | [3] | [4]

CC(=O)N[C@@H](CC(C)C)C(=O)O
inactive: [1] | [2] | [3] | [4]

O=C(O)c1ccc[n+]([O-])c1
inactive: [1] | [2] | [3] | [4]

CCCCOC(=O)c1ccc(N)cc1
inactive: [2] | [3] | [4]
